aSyn 5UTR act: Activators via SNCA 5'UTR binding, MLPCN; alpha-synuclein 5'UTR reporter, activators screen; activity score, % (tested at 7.5 µM), hits read low; 300,000 compounds, 7.1% hits; AID 1814, 2009; in the data active means activity score below about -60%
A number is an active result; 0 = inactive; + = active, no number. The list is a sample of the results.

SMILES	aSyn 5UTR act
CCCCNc1c(-c2ccc(-c3cccc(Cl)c3)cc2)nc2ccccn12	-105
Cc1ccc(NC(=O)c2ccc3c(c2)OCCO3)cc1C	0
COc1ccc2c(C)c(C)c(=O)oc2c1OC	-84.5
CC(=Nc1cc(C(=O)c2ccccc2)ccc1N)C1=C(O)CC(C)(C)CC1=O	-76
O=C(N/N=C/C(Cl)=C/c1ccccc1)c1ccccn1	-66.4
CC(C)(C)NC(=O)CSc1nc(-c2ccc(F)cc2)cs1	-180.8
CC(=O)Nc1ccc(/C=C/c2nc3ccccc3[nH]c2=O)cc1	-82.6
CCCCCOC(=O)c1[nH]c2c(c1C)C(=O)C(C(=O)OC)C(C)C2 (stereo not given)	-73.2
CCN(CC)c1ccc(/C=N/NC(=S)NC)c(O)c1	-94
Cc1ccc2nc(Cl)c(/C=C/C(=O)c3ccco3)cc2c1	-151
COc1ccccc1-c1c(C(F)(F)F)oc2cc(OS(C)(=O)=O)ccc2c1=O	-101
Oc1ccc(CNc2ccc(F)cc2)c2cccnc12	0
Cc1ccnc(NC(=O)Nc2ccc(F)cc2)c1	-85.9
O=[N+]([O-])c1cc(-c2nnc(C34CC5CC(CC(C5)C3)C4)o2)cc([N+](=O)[O-])c1	-97
COc1ccc(-n2ncc3c(NCc4ccc5c(c4)OCO5)ncnc32)cc1	-108.5
COc1ccc(C(=O)C[n+]2ccc3ccccc3c2C)cc1	-143.8
COc1ccc(NC(=S)Nc2ccc(C)c(Cl)c2)cc1OC	-62
CCCNC(=O)c1ccc2c(=O)c(O)c(-c3ccc(C)cc3)[nH]c2c1	0
Cc1ccc(CSC2=Nc3ccccc3C3=NC(CC(=O)NCc4ccco4)C(=O)N23)cc1 (stereo not given)	-73.4
COC(=O)Cc1ccc(NC(=O)c2ccc(Br)o2)cc1	-152.8
C/C(NC(=O)c1ccccc1)=C1/C(=O)CC2C1C2(C)C (stereo not given)	-98.8
Cc1ccc(S(=O)(=O)N2CCCC(C(=O)Nc3ccc(NC(=O)c4ccccn4)cc3)C2)cc1 (stereo not given)	-74
Cn1c(NC(=O)CCc2ccccc2)cc(=O)n(C)c1=O	-186
CCOc1ccc(NC(=O)c2ccc(F)cc2F)cc1	-103
CN(C)S(=O)(=O)c1cccc(C(=O)Nc2cc(Cl)ccc2O)c1	-87
SMILES	aSyn 5UTR act
Oc1c(CN2CCc3ccccc3C2)cc(Cl)c2cccnc12	0
O=C(Nc1ncccc1O)c1ccc(S(=O)(=O)Nc2ccccc2)cc1	+
Cc1ccc(-n2c([S-])c(C(=O)Nc3ccc(OC(F)F)cc3)[n+]3ccc(C(=O)NCCO)cc23)cc1C	-72
O=C(c1ccccc1)n1c(=S)nc2ccccn21	-124
Cc1ccc(F)cc1NCC(=O)Nc1ccc(Br)cc1	-146
CCCCNC(=S)N=Nc1c(O)[nH]c2ccccc12	-81.3
O=C(c1ccco1)N1CCN(c2ccc(Cl)c(Cl)c2)CC1	-121
Cc1ccc(C)c(NC(=O)c2cc3ccccn3n2)c1	-196
COc1ccc(-c2csc(Nc3ncccc3C)n2)cc1OC	-172.0
Cc1cccc(CSC2=NN3CCCC(=O)N=C3S2)c1	-69
Cc1cc(C(=O)Nc2ccc(OCc3ccccc3)cc2)c(C)o1	-134
CCSc1nc2c(cnn2-c2ccccc2)c(=O)n1N	-105
COC(=O)/C(=C/Nc1cccc2ccccc12)[N+](=O)[O-]	-68
Cn1nnnc1SCC(=O)Nc1nc2c(s1)CCCC2	-102.0
Cc1cccc(/N=C/c2c(O)[nH]c3ccccc23)n1	-211
CC1CCN(c2nc3ccc(C(=O)N4CCN(Cc5ccc6c(c5)OCO6)CC4)cc3s2)CC1	-156
CC(=O)c1cccc(OCc2cc(C(=O)N(C)Cc3cnccn3)no2)c1	-85
O=C(COc1ccccc1)Nc1nnc(-c2ccc3c(c2)CCCC3)o1	-95.0
O=[N+]([O-])c1cccnc1Oc1ccc(OCc2ccccc2)cc1	-78.7
Cc1ccc(-n2ncc3c(NCc4cccnc4)ncnc32)cc1C	-90.4
O=C(Nc1ccc(NC(=O)c2ccco2)cc1)c1cnccn1	-67
CN(C)c1ccc(C(=S)NCc2ccco2)cc1	-68.7
O=c1c2ccccc2c(C=Nc2ccc(O)cc2)c(O)n1Cc1ccccc1	-110.7
C=CCn1c(=S)[nH]c2scc(-c3ccc(C)o3)c2c1=O	-68.5
C=CCSc1nnc(NC(=O)C2=COCCO2)s1	-82
SMILES	aSyn 5UTR act
O=C(NC(=S)NCCc1ccccc1)c1ccccc1	-115.4
COc1ccc(Cc2nc3ccc(C(=O)NCCCSC)cc3o2)cc1OC	-99
COc1ccc(-n2cc(-c3ccccc3)[nH]c2=S)c(OC)c1	-75
CC1(C)Cc2c(c(N3CCOCC3)nc3sc4c(NCc5ccccc5)nnnc4c23)CS1	0
O/C(=C\c1ccc2ccccc2n1)c1ccncc1	-69
O=C(NCC1CCCO1)c1ccc(COc2ccccc2)cc1 (stereo not given)	-78
N/C(=N\OC(=O)c1cccc2ccccc12)c1cccnc1	-184
CN(C)C(CNC(=O)c1ccc(C2SCCS2)cc1)c1ccccc1 (stereo not given)	-100
CC(C)(C)c1cc(C(=O)N/N=C/c2ccco2)n[nH]1	-146.1
CN(C)CCC(=O)C(Cc1ccccc1)c1ccccc1 (stereo not given)	0
CC(=O)O[C@@]12CO[C@@H]1C[C@H](O)[C@@]1(C)C(=O)[C@H](O)C3=C(C)[C@@H](OC(=O)[C@H](O)[C@@H](NC(=O)OC(C)(C)C)c4ccccc4)C[C@](O)([C@@H](OC(=O)c4ccccc4)[C@H]21)C3(C)C	0
O=C(Cn1nnc2ccccc21)c1ccc(Br)cc1	-82
CC(C)(C)c1ccc(OCC(O)CN2CCOCC2)cc1 (stereo not given)	-119.5
Cc1ccc(NC(=O)Nc2ccc(F)c(Cl)c2)cc1	-164.8
O=C(Nc1ccc(NC(=O)C2CC2)nc1)c1ccccc1F	-95.1
CCCOc1ccc(C(=O)Nc2ccc3c(c2)OCO3)cc1	-95.1
COc1ccc(-n2nnnc2-c2cccc(OC)c2)cc1	0
Cc1cc(OCC(=O)NC(C)(C)C)ccc1Cl	-93.4
COc1ccc(Cn2c(SCc3ccc(C)cc3)nc3cc(OC)c(OC)cc3c2=N)cc1Cl	0
N/C(=N\OCc1ccccc1)c1nonc1N	-98
O=C(Oc1ccc(-c2cnc3ccccc3n2)cc1)c1ccco1	-81
CC/C(=N\NC(=O)c1ccoc1C)c1ccc(C)o1	-155.0
Cc1c(C(=O)Nc2ccc(N3CCOCC3)cc2)oc2ccccc12	-166
C/C(=N/NC(=O)c1ccc(C)s1)c1cccnc1	-70
Cc1ccccc1OCC(O)CNC1CCC(NCC(O)COc2ccccc2C)CC1 (stereo not given)	0
SMILES	aSyn 5UTR act
COc1ccc2c(c1OC)C(=O)N(c1cccc(C(F)(F)F)c1)C2	-192.3
CC(C)(C)NC(=O)C(c1ccncc1)N(Cc1ccco1)C(=O)c1ccc(-c2ccccc2)[nH]1 (stereo not given)	-83
Cc1c(Cl)c([N+](=O)[O-])nn1CCCC(=O)NCCc1ccccc1	-63.8
C/C(=N\OCC(=O)NCC(F)(F)F)c1cc2ccccc2o1	-76
O=C(c1ccco1)N1CCN(c2ncnc3c2oc2ccccc23)CC1	-113.1
Cc1nc2ccccc2nc1N/N=C/c1ccc(O)cc1	-87
C(=N\N1CCN(c2ccccc2)CC1)/c1ccccc1	-122.8
CC[C@@H](C)[C@H](CNC)NC[C@@H](Cc1cccc2ccccc12)NCCc1cccc(C(F)(F)F)c1	0
NC(=O)c1ccccc1NC(=O)/C=C/c1ccccc1	-116
COc1ccc(N=c2cc(-c3ccc(O)cc3)oc3ccccc23)cc1	-62
Fc1ccc(Nc2nc3ccccc3s2)cc1	-207
CC(=O)N(/N=C1/C(=O)Nc2ccccc21)c1ccccc1	-114
CCCCc1nnc(NC(=O)C2CCCO2)s1 (stereo not given)	-86
O=C(CSCc1ccccc1)Nc1ccc2c(c1)OCO2	-154.0
CCN(CC)c1ccc(C(=O)n2cnc3ccccc32)cc1	-127.9
CCN(CC)c1ccc(NC(=O)c2ccc(Br)o2)cc1	-150.7

Assay outcomes from PubChem BioAssay.
